{"source": "PubChem BioAssay (NCI)", "note": "Several values for one entry are separate records, joined by “and”; a condition that tells them apart may be missing. Equal entries are not always repeated. The panel holds about 83,000 compounds, 20% with a hit somewhere; the sample as a whole holds those more often.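 Results are percent growth after 48 hours of single-concentration exposure. 100 means growth as in untreated cells, lower positive values show inhibition; negative values down to -100 show cell death.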 Activity calls are given as the source filed them. Rule for the calls: active = growth percent below 10; inactive = the rest."}
{"system": "MDA-MB-468 breast", "experiment": "NCI-60 one-dose screen, 48 h (100 = growth as untreated, 0 = no growth, -100 = all killed)", "conditions": "10 µM unless noted"}
{"smiles": "Nc1ccc(C(OC(=O)c2cc3ccccc3c(Cc3c(O)c(C(=O)OC(c4ccc(N)cc4)(c4ccc(N)cc4)c4ccc(N)cc4)cc4ccccc34)c2O)(c2ccc(N)cc2)c2ccc(N)cc2)cc1", "growth": "-23% (active)"}
{"smiles": "C#CCOc1ccc(-c2csc(NC(=O)C=C)n2)cc1NS(=O)(=O)c1cccc2c(N(C)C)cccc12", "growth": "11.3% (inactive)"}
{"smiles": "CCCCCC/C=C\\CCCCCCCCCc1cc(O)cc(OC)c1O", "growth": "-54.1% (active)"}
{"smiles": "CCCCCCNC(=O)Oc1ccc(/C(=C(\\C)c2ccc(Cl)cc2)c2ccc(OCCCN(C)C)cc2)cc1", "growth": "92% (inactive)"}
{"smiles": "Cc1ccc2[nH]c(-c3ccc(S(C)(=O)=O)cc3)c(/C=N/N=C(N)N)c2c1", "growth": "81.1% (inactive)"}
{"smiles": "Cc1cc(C(=O)Nc2ccc(SC#N)cc2)c(C)o1", "growth": "96.1% (inactive)"}
{"smiles": "NS(=O)(=O)c1ccc(Nc2nc(N/N=C/C=C/c3ccccc3)nc(Nc3ccccc3)n2)cc1", "growth": "15.6% (inactive)"}
{"smiles": "O=C1c2ccccc2C(=O)C1c1ccc(Br)cc1", "growth": "115% (inactive)"}
{"smiles": "C=CCC(O)C=C", "note": "(stereo not given)", "growth": "102% (inactive)"}
{"smiles": "CC(=O)c1ccc2oc(=O)n(Cc3ccc(C#N)cc3)c(=O)c2c1", "growth": "108% (inactive)"}
{"smiles": "Nc1c(C(=O)Nc2ccncc2)sc2nc3c(cc12)CCCCC3", "growth": "54.2% (inactive)"}
{"smiles": "Fc1cc(C2=NNC(c3ccc[nH]3)C2)ccc1-n1ccc(C(F)(F)F)n1", "note": "(stereo not given)", "growth": "89.7% (inactive)"}
{"smiles": "CN(C)C(C(N)=O)c1ccc(Cl)cc1", "note": "(stereo not given)", "growth": "99.2% (inactive)"}
{"smiles": "COc1cc(C2NC(=O)c3ccccc3N2)ccc1OCCCCCOc1c(OC)cc(C2=NOC(c3cc(OC)c(OC)c(OC)c3)C2)cc1OC", "note": "(stereo not given)", "growth": "9.53% (active)"}
{"smiles": "CN1C(=O)N(C)C2C1NN=c1s/c(=C\\c3ccccc3)c(=O)n12", "note": "(stereo not given)", "growth": "23.8% (inactive)"}
{"smiles": "CS(=O)(=O)N1CCc2c(-c3cnc(N)nc3)nc(N3CCOCC3)nc21", "growth": "-27.9% (active)"}
{"smiles": "CC(=O)Nc1c(C)cc(C)cc1C", "growth": "108% (inactive)"}
{"smiles": "Cc1sc(NC(=O)c2ccc(C(C)(C)C)cc2)c(C(=O)O)c1C", "growth": "80% (inactive)"}
{"smiles": "CN1C(=O)N(C)C2Nn3c(s/c(=C\\c4ccc(C(F)(F)F)cc4)c3=O)=NC21", "note": "(stereo not given)", "growth": "98.5% (inactive)"}
{"smiles": "O=C1OC(C(Cl)(Cl)Cl)OC1C(Cl)(Cl)Cl", "note": "(stereo not given)", "growth": "109% (inactive)"}
{"smiles": "CCOc1ccc(/C=N/N=C(N)N)cc1OCC", "growth": "98.3% (inactive)"}
{"smiles": "CCOc1nc(-c2ccccc2)cc2c(O)c(C(=O)N/N=C/c3ccc(N(C)C)cc3)[nH]c(=O)c12", "growth": "158% (inactive)"}
{"smiles": "C[C@H]1c2[nH]c3ccccc3c2C[C@H]2C(=O)N(CCCCCCC(=O)NO)CC(=O)N21", "growth": "60.3% (inactive)"}
{"smiles": "COc1ccc(Cn2cc3c(c2-c2ccccc2)CCc2cnoc2-3)cc1N", "growth": "10.4% (inactive)"}
{"smiles": "C/C(=N\\NC(=O)Cn1c(-c2ccc(S(C)(=O)=O)cc2)nc2cc(Cl)ccc21)c1ccc(Cl)cc1", "growth": "68.7% (inactive)"}
{"smiles": "CCOC(=O)c1cc2c(n1Cc1cc(OC)cc(OC)c1)-c1oncc1CCC2", "growth": "22.4% (inactive)"}
{"smiles": "OCC1OC(n2cnc3c(NCc4ccco4)ncnc32)C(O)C1O", "note": "(stereo not given)", "growth": "-82.8% (active)"}
{"smiles": "Cc1ccccc1/C=C/C(=O)c1cccc(OCCCCOc2cccc(C(=O)/C=C/c3ccccc3C)c2)c1", "growth": "86.1% (inactive)"}
{"smiles": "COc1ccc(O)c(N=Nc2nccs2)c1", "growth": "17.5% (inactive)"}
{"smiles": "CCOC(=O)c1cccc(NC2=C(Cl)C(=O)c3nc(C)ccc3C2=O)c1", "growth": "-33.4% (active)"}
{"smiles": "COc1cc2c(cc1OC)C(Sc1ccc(SC)cc1)c1c(nc(N)c(C#N)c1N)O2", "note": "(stereo not given)", "growth": "-47.1% (active)"}
{"smiles": "O=C1C(Cl)=C(Nc2ccc3cn[nH]c3c2)C(=O)c2ccccc21", "growth": "-82.9% (active)"}
{"smiles": "COc1cc(OC)c2ccc(=O)oc2c1", "growth": "103% (inactive)"}
{"smiles": "CC(C)Cc1ccc(C(C)C(=O)NCc2ccc(Cn3c(=O)sn(CCCI)c3=O)cc2)cc1", "note": "(stereo not given)", "growth": "64.3% (inactive) and -91.8% (active)"}
{"smiles": "COc1ccc(/C=C2\\COc3ccc(-c4ccccc4)cc3C2=O)cc1O", "growth": "14.6% (inactive)"}
{"smiles": "O=C(O)/C(=C\\c1ccc(Cl)cc1)c1ccc(Cl)cc1", "growth": "78.9% (inactive)"}
{"smiles": "O=C1C(=O)N(CCCCn2cc(-c3ccccc3)nn2)c2ccccc21", "growth": "125% (inactive)"}
{"smiles": "COc1ccc(CSc2nc3cc(OC)c(OC)cc3c(=O)n2-c2ccc(Cl)cc2)cc1", "growth": "103% (inactive)"}
{"smiles": "O=C1/C(=C\\c2ccc(Cl)cc2)CN(C(=O)c2ccccc2)C/C1=C\\c1ccc(Cl)cc1", "growth": "-17.7% (active)"}
{"smiles": "Cc1cc(C(=O)Nc2ccc3cc(CN4CCOCC4)ccc3n2)c(C)n1-c1ccccc1", "growth": "26.7% (inactive)"}
